Test results reported in PubChem BioAssay AID743126 (The Scripps Research Institute Molecular Screening Center, 2013).
Among all 370,000 compounds or so, about 2,100 (0.57%) were called active. The list comes from a sample in which actives are over-represented; it also holds similar structures and randomly drawn compounds. A number with no mark means an inactive call.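 How the source made its calls: active means inhibition above mean plus 3 SD of compounds lying within the high and low control bounds (cut at about 19% in these data); inactive means the rest.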

Each compound was assayed against Group 3 secretory phospholipase A2 (Homo sapiens) (UniProt Q9NZ20) (assay: human group III sPLA2 inhibitors, primary screen, biochemical, QFRET, BODIPY PC-A2 liposome substrate (AID 743126;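 further: 0% = median of test compound wells and 100% = no enzyme DMSO wells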)). Details: QFRET BODIPY PC-A2 liposome hydrolysis, fluorescence; at 12.2 µM; hits give high values.
Group 3 secretory phospholipase A2 (Homo sapiens), sequence (Q9NZ20 whole entry, looked up): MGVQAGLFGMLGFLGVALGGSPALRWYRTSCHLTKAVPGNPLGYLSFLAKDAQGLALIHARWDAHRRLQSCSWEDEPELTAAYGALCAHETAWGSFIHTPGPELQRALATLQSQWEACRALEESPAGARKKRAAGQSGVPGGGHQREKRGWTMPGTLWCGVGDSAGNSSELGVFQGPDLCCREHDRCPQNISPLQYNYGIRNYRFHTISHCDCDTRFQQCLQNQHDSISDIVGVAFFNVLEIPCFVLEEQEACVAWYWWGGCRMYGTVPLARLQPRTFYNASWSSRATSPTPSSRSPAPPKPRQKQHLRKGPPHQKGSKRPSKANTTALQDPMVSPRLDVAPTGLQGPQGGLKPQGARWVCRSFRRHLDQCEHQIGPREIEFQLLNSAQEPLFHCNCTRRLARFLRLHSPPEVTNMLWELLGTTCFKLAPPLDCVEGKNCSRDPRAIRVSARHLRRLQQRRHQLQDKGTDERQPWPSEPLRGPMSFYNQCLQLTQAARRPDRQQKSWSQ

SMILES | inhibition
COc1ccccc1NC(=O)COC(=O)COc1ccccc1F | -4.78%
CCCc1cc(-c2n[nH]c(=S)n2Cc2ccccc2)cs1 | 2.87%
S=c1[nH]nc(-c2ccco2)n1/N=C/c1ccccc1 | 19.3% (active)
CC(=O)NN1C(=O)c2ccccc2NC1c1ccccc1 (stereo not drawn) | 4.64%
COc1ccnc2c1c(=O)n(Cc1cccc(F)c1)c(=O)n2C | 0.58%
COC(=O)[C@H](C(C)C)N(CCCc1cn(Cc2ccccc2)nn1)S(=O)(=O)c1ccc(F)cc1Br | -15.2%
CCOC(=O)c1csc(NC(=O)Nc2cccc(OC)c2)n1 | -1.84%
CC(C)(C)CC(=O)Nc1nc(C(N)Cc2ccc(C(F)(F)F)cc2)cs1 (stereo not drawn) | 6.39%
O=C(CNS(=O)(=O)c1ccccc1F)N1CCN(c2ccccn2)CC1 | 5.26%
O=[N+]([O-])c1ccccc1S(=O)(=O)Nc1cccc2cccnc12 | 6.98%
NC(c1csc(NC(=O)Nc2cccc(C(F)(F)F)c2)n1)C1CCCCC1 (stereo not drawn) | 6.78%
CCC(=O)Nc1ccc2c(c1)C(=O)N(C)[C@H]1CC[C@H](CC(=O)NCCOC)O[C@@H]1CO2 | -9.58%
COc1ccc([C@H]2OC(=O)C[C@H]2C(=O)N2CCN(c3ccccc3F)CC2)cc1OC | -0.35%
CCOC(=O)N1CCN(C(=O)C[C@@H]2C(=O)N(CCc3ccc(Cl)cc3)C3=CCCC[C@]32C(=O)OCC)CC1 | -8.77%
NS(=O)(=O)c1ccc(CNC(=S)NC(=O)c2ccco2)cc1 | -1.55%
COc1ccccc1CC(=O)Nc1ccc(S(=O)(=O)N2CCCC2)cc1 | -5.06%
Cc1cccc(NC(=S)NCCN(C2CCCCC2)C2CCCC2)c1 | 23.8% (active)
CCC(C)[C@@H](C(=O)OC)N(CCc1cn(Cc2ccccc2)nn1)S(=O)(=O)c1ccccc1Br (stereo partly drawn) | -21.7%
CCCCn1c(=S)[nH]c2ncccc2c1=O | 2.69%
CC1CCN(c2ccc(C(=O)O)cc2NS(=O)(=O)c2ccc(Br)s2)CC1 | -18.5%
CCc1cc(-c2n[nH]c(=S)n2CC(C)C)cs1 | 19.6% (active)
O=C(c1ccccc1)c1ccc(-c2ccccc2C(=O)NC2CCCCN(Cc3ccc(Cl)cc3)C2=O)cc1 (stereo not drawn) | -1.89%
C=CCOc1ccc(/C=N/n2cncn2)cc1OC | 2.27%
COC(=O)[C@]12C[C@H](CC(=O)N3CCOCC3)C(=O)N(Cc3ccc(Cl)cc3Cl)C1=C[C@H](C(C)C)O[C@@H]2C1CC1 | -5.59%
O=C(NCc1cccs1)C1CCCN(S(=O)(=O)c2ccc([N+](=O)[O-])cc2)C1 (stereo not drawn) | 2.84%
N=C(N)SCc1cccc2ccccc12 | 35.3% (active)

SMILES | inhibition
CCc1ccc(-c2nn(-c3ccccc3)cc2CSC(=N)N)cc1 | 15.7%
COc1ccc(Cn2ccc3ccc(-c4ccc5ccn(Cc6ccccc6C)c5c4)cc32)cc1 | 3.9%
Cc1ccc(-c2nc(C3CCCN(S(=O)(=O)c4ccc(Br)s4)C3)no2)cc1 (stereo not drawn) | 7.46%
Cc1nc(CNc2ncnc3ccc(-c4ccc5c(c4)OCO5)cc23)cs1 | -8.39%
COP(=O)(O)CNC(=O)OCc1ccccc1 | 2.13%
CC(C)(C)c1cc2cccnc2n1Cc1cccc(F)c1 | 20.9% (active)
C=CCN(C)CC#Cc1ccccc1 | 6.96%
Brc1ccccc1C1N=C(c2ccccc2)NO1 (stereo not drawn) | 9.79%
Cc1ccccc1CN1CCCCC(NC(=O)c2cccc(C#N)c2)C1=O (stereo not drawn) | 14%
CC(c1c[nH]c2ccccc12)c1c(-c2ccccc2)n(C)c2ccccc12 (stereo not drawn) | -21.1%
CSc1ccc(NC(=O)/C=C/C(=O)O)cc1 | 22.1% (active)
NS(=O)(=O)c1ccc(CCNC(=O)NC2CCCCC2)cc1 | 20.7% (active)
O=C(OCC#CCSc1nnc(-c2ccco2)o1)c1ccc(F)cc1 | 1.02%
O=S1(=O)c2c(cccc2N2CC[C@H](O)C2)O[C@@H]2CCN1C2 | 4.99%
O=C(CCCCCN1C(=O)C2C3C=CC(C3)C2C1=O)Nc1ccccc1 (stereo not drawn) | -2.11%
CN(C(N)=NC(=O)/C=C/c1ccccc1)C(C#Cc1ccccc1)Cc1ccccc1 (stereo not drawn) | 2.67%
CCc1cccc(CC)c1NC(=S)NCc1ccc2[nH]c(C)cc2c1 | 20.3% (active)
CCCCCCCCCCOC(=O)C[N+](C)(C)CC1CCCCC1O (stereo not drawn) | 19.3% (active)
O=C(NNC(=S)Nc1ccc(Br)cc1Cl)c1ccco1 | 26.4% (active)
c1csc(-c2nnc(SCc3nc4ccccc4[nH]3)o2)c1 | -4.46%
Cc1cc(C(=O)Nc2ccc(C)c(S(=O)(=O)N3CCOCC3)c2)c2ccccc2n1 | -16.7%
CCOc1ccc(-n2c(SCC(=O)Nc3cc(C)c(NC(=O)c4ccccc4)cc3OC)nnc2-c2cccc(Cl)c2)cc1 | 2%
O=C(CSc1nc2ccccc2s1)N=Nc1c(O)[nH]c2ccccc12 | -40.6%
COCCn1c(SCC(=O)Nc2cc(Cl)ccc2OC)nc2c(c1=O)SC(C)C2 (stereo not drawn) | -0.04%
COC(=O)c1cccnc1NC(=S)NC(C)C | 11.5%
CN(C)S(=O)(=O)c1cccc(NC(=S)N/N=C/C(=O)c2ccccc2)c1 | 24% (active)

SMILES | inhibition
COc1cccc(Nc2nnc(SCC(=O)N3CC(C)OC(C)C3)s2)c1 (stereo not drawn) | 13.8%
O=S(=O)(NC1CC2CCC1C2)c1ccc(Cl)cc1 (stereo not drawn) | -4.6%
COc1ccc(CSc2nnc(-c3cccc(C)c3)n2C)cc1 | 11.9%
COc1cccc(CNC(=O)CCN2C(=S)NC(C)(C)CC2C)c1 (stereo not drawn) | 6.8%
Nc1ccc2[nH]c(=S)sc2c1 | 1.91%
CC(C)CNc1cccc2c1S(=O)(=O)N(Cc1cn(Cc3ccccc3C(F)(F)F)nn1)Cc1ccccc1O2 | 6.58%
CC(C)=C1C2CCC1C1C(=O)N(NC(=O)c3ccco3)C(=O)C21 (stereo not drawn) | 0.15%
CCOC(=O)C1(Cc2cccc(OC)c2)CCCN(C(=O)CCSC)C1 (stereo not drawn) | 19.5% (active)
O=C(CSc1nc2ccccc2n1Cc1ccccc1)NNC(=S)Nc1ccccc1 | 34.3% (active)
O=C(NC1CCCC1)C1CSCCS(=O)(=O)N1Cc1ccccc1 (stereo not drawn) | 2.48%
CC1=CC(C)(C)NC(=S)N1NC(=O)c1ccccc1Cl | 4.76%
O=C(CSc1nnc(SCc2ccc(Cl)cc2)s1)N/N=C/c1ccccc1Cl | -4.99%
O=C(CSc1nnc(-c2ccccc2)n1Cc1ccco1)Nc1ccccc1-c1ccccc1 | -10.1%
COc1cc(NC(=O)C2CCCN(S(=O)(=O)c3ccc(C(C)(C)C)cc3)C2)cc(OC)c1 (stereo not drawn) | 2.94%
CCS(=O)(=O)N1Cc2ccccc2CC1C(=O)Nc1ccc(OC)cc1OC (stereo not drawn) | -0.28%
O=C(O)/C=C/C(=O)NNc1ccc([N+](=O)[O-])cc1 | -1.39%
O=C(Nc1cc(Cl)cc(Cl)c1)OCCN1CCCC12CCC(c1ccccc1)CC2 (stereo not drawn) | -8.41%
Oc1ccc2ccccc2c1N=Nc1nccs1 | 19.4% (active)
C[C@H](C(=O)N(C)c1ccccc1)[C@@H](O)c1ccc(Cl)cc1 | -2.63%
CC(C)OC(=O)CC(=O)CC(O)c1cccc([N+](=O)[O-])c1 (stereo not drawn) | -28%
CCOc1ccc(N(CC(=O)Nc2c(C)n(C)n(-c3ccccc3)c2=O)S(=O)(=O)c2ccc(Cl)s2)cc1 | -3.41%
COc1ccc(Cl)cc1C(=O)NNC(=O)c1nc2nc(C)cc(C)n2n1 | 5.45%
CC(C)CNS(=O)(=O)CC1NCCc2ccccc21 (stereo not drawn) | 3.21%
CN(C)c1ccc(NC(=O)NC2CCCCN(Cc3ccc(Cl)cc3)C2=O)cc1 (stereo not drawn) | 20.4% (active)
COC(=O)[C@@]12CCCCC=C1N(CCc1ccc(Cl)cc1)C(=O)[C@H]2CC(=O)NCc1ccc(OC)c(OC)c1 | -15%
CC(=O)c1nnn(-c2ccc(Cl)cc2C#N)c1C | 21.4% (active)
